Assay outcomes from PubChem.
Shown is part of a subset that was picked to be rich in hits.
S aureus helic = S. aureus DNA helicase inhibition | inhibition, % (concentration not given with the values) | 120,000 compounds, 0.05% hits | purified S. aureus helicase, fluorescence unwinding assay; in the data active = inhibition above about 25%, passing the limit was not always enough
Sa growth 42C = blocks Staphylococcus aureus growth; relative growth, % (test concentration not listed); S. aureus RN4220 growth, OD600, 20 h, 42 °C; active compounds read low; AID 720641; 170,000 compounds, 0.53% hits;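 active = relative growth at most 50% at the other temperature and 20+ points below 30 °C, or under 10% at both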
Hits are given with their value; i = inactive; nt = not tested or not shown; ! = not confirmed by another sample.

SMILES	S aureus helic	Sa growth 42C
N#Cc1c(NC(=O)C(F)(F)F)sc2c1CCCC2	i	-1.0
CCn1c2ccccc2c2cc(NC(=O)c3cc4cc5cc(OC)ccc5nc4o3)ccc21	i	i
COC(=O)c1ccc(C2c3c(-c4ccc(Br)cc4)n[nH]c3C(=O)N2c2ccc(Cl)cc2)cc1 (stereo not given)	nt	i
Cc1ccc(-c2nnc(NC(=O)c3ccc4c(c3)OCCO4)o2)c(C)c1	nt	i
CCOC(=O)c1c(C)oc2nc(C)nc(N3CCN(c4cc(Cl)ccc4C)CC3)c12	nt	i
Cc1ccc(-c2nc(C3CCN(S(=O)(=O)c4ccc(C(C)(C)C)cc4)CC3)no2)cc1	i	i
CO[C@@]1(NC(=O)Cc2cccs2)C(=O)N2C(C(=O)O)=C(COC(N)=O)CS[C@@H]21	nt	-1.0
CCCCCS(=O)(=O)c1oc(-c2cccs2)nc1S(=O)(=O)c1ccc(C)cc1	nt	i
Nc1nnc2c(Nc3ccccc3)nc3nonc3n12	i	i
Cc1cc(=O)n(-c2nc3ccccc3[nH]2)[nH]1	i	8.3!
CCSc1ncc(Cl)c(C(=O)N(Cc2ccccc2)Cc2ccco2)n1	nt	i
Cc1ccc2cccc(OC(=O)c3ccc(Br)o3)c2n1	i	0.3
CC(C)(C)c1cc(C(c2ccc(O)cc2)N2CCOCC2)cc(C(C)(C)C)c1O (stereo not given)	i	-1.3
CCOC(=O)c1c(-c2ccccc2)oc2ccc(OCC)cc12	i	48.0
Cc1ccccc1Cn1nnc2c(=O)[nH]c(C3CCN(C(=O)c4ccccc4)CC3)nc21	nt	3.5
OCCNCC12CC3CC(CC(C3)C1)C2	i	i
CCc1c(C)sc2c1CCN(Cc1ccccc1)C2c1ccccc1 (stereo not given)	nt	-1.1
O=C1C=CC(=O)N1c1cccc2ccccc12	i	i
CCS(=O)(=O)N1CCc2cc(C(=O)NCCc3ccc(OC)cc3)ccc21	nt	i
CCOC(=O)N1CCc2c(sc(NCc3ccc(OCC)cc3)c2C(=O)Nc2ccc(OC)cc2OC)C1	nt	i
N#C/C(=N/Nc1ccc2c(c1)OCO2)C(=O)N1CCCC1	i	i
CC(C)(C)C(=O)NCCc1cn2ccccc2n1	i	i
CNC(=O)Nc1cc(C(F)(F)F)cc(C(F)(F)F)c1	nt	i
O=S(=O)(c1cc(Cl)ccc1Cl)N1CCCCC1	nt	i
O=C(CCN1CCCCC1)c1ccccc1	i	i
SMILES	S aureus helic	Sa growth 42C
O=C(Nc1cccc(C(F)(F)F)c1)Nc1ccc2snnc2c1	nt	9.9
CCOC(=O)CC(N)=S	i	i
Cc1nc2c(C(=O)NCc3ccccc3Cl)c[nH]n2c(=O)c1Cc1cccc(Cl)c1	nt	0.6
O=C(Nc1cccc(F)c1)NC1CCCC1	i	i
CCOc1ccc(S(=O)(=O)N(CC(=O)Nc2ccccc2C(=O)OC)c2ccccc2)cc1	i	i
Clc1cc2c(c3ncccc13)OCN(CCc1ccccc1)C2	i	i
CCOC(=O)COC1=C(c2ccccc2)C(=O)c2ccccc2C1=O	i	5.9
CCOC(=O)c1c(-c2ccccc2)oc2ccc(OC)cc12	i	nt
CCN(CC(=O)Nc1ccc(NC(C)=O)cc1)CC(=O)Nc1ccc(S(=O)(=O)N(C)C)cc1	i	i
Cc1cc2c(cn1)C(CCC#N)(CCC#N)c1ccccc1-2	i	i
Cc1ccc(Cl)cc1-n1ncc2c(Nc3cccc(C)c3C)ncnc21	nt	i
Cc1cc(C)c2ccc(NN)nc2c1O	i	i
OC(CN1CCCCC1)CN(c1ccccc1)c1ccccc1 (stereo not given)	i	i
O=C(CCN1C(=O)c2ccccc2C1=O)Oc1ccc(Cl)cc1	i	i
NS(=O)(=O)c1ccc(CCNC(=O)C(Sc2ccccc2)c2ccccc2)cc1 (stereo not given)	i	i
CCOC(=O)c1cccc2c1-c1ccccc1C2=O	nt	i
CN(C)c1ccc(C(c2cc3c(cc2O)OCO3)N2CCCCC2)cc1 (stereo not given)	i	0.9
Cc1c(CN2CCN(Cc3ccccc3)CC2)sc2ccccc12	nt	i
CCc1nnc(NC(=O)c2nc(S(=O)(=O)Cc3cccc(C)c3)ncc2Cl)s1	nt	i
O=S(=O)(Nc1ccc(Cl)cc1OC(F)(F)F)C(F)(F)F	i	9.5
Cn1c(-c2ccccc2)cc(C=Nc2ccccc2)c1O	i	4.0
FC(F)(F)c1cccc(N=C=S)c1	i	-1.3
Cc1cc(C)n2c(Nc3ccc(C(C)C)cc3)c(-c3ccsc3)nc2n1	nt	i
CC(=O)N1CCc2cc(S(=O)(=O)NC(Cc3ccccc3)C(=O)Nc3cc(C)cc(C)c3)ccc21 (stereo not given)	nt	i
C=CCNC(=S)N1CCc2sccc2C1c1ccc(OC)cc1 (stereo not given)	nt	i
SMILES	S aureus helic	Sa growth 42C
CC1/C(=N/O)CC(c2ccco2)NC1c1ccco1 (stereo not given)	i	i
Cc1oc2c(c1C(=O)NC1CCCC1)C(=O)c1ccccc1C2=O	i	3.9
Nc1ccc2c3c(cccc13)C(=O)N(c1ccccc1)C2=O	i	i
c1cc2c(cc1C1CCCCC1)c1c3n2CCN=C3CCC1	i	-2.0
Cn1nnnc1SCC(=O)NN1C(=O)NC(C)(c2ccccc2)C1=O (stereo not given)	i	i
COC(=O)c1ccc(S(=O)(=O)N(C2CCCCC2)C2CCCCC2)n1C	nt	i
COc1cc(/C=N/NC(=O)c2cc(-c3cccn3C)n[nH]2)cc(OC)c1OC	i	-0.2
Cc1nc(SCC(=O)N2CCCC2)c2c(C)c(C)sc2n1	i	i
O=S(=O)(c1ccc(NC2CCN(Cc3ccccc3)CC2)nc1)N1CCCCC1	38	i
COc1ccc(C(c2c(C)[nH]c3ccccc23)N2CCOCC2)cc1 (stereo not given)	i	1.3
O=C(O)c1cn(-c2ccc(F)cc2)c2cc(N3CCNCC3)c(F)cc2c1=O	nt	-0.9
O=C(Nc1ccccc1)Nc1ccc2nnsc2c1	nt	2.4
FC(F)(F)c1nc(NCc2ccco2)nc2c1CCCCC2	i	i
O=C(CCc1nc2ccccc2[nH]c1=O)OCc1ccc(Cl)cc1	i	i
CCN1CCc2c(OC)cccc2C1=O	i	i
O=c1c(C=NCCN2CCOCC2)c(C(F)(F)F)[nH]n1-c1nc2ccccc2s1	i	i
C=C(NC(=O)C(=C)NC(=O)c1csc(C2=NC3c4csc(n4)C4NC(=O)c5csc(n5)C(C(C)(O)C(C)O)NC(=O)C5CSC(=N5)C(=CC)NC(=O)C(C(C)O)NC(=O)c5csc(n5)C3(CC2)NC(=O)C(C)NC(=O)C(=C)NC(=O)C(C)NC(=O)C(C(C)CC)NC2C=Cc3c(C(C)O)cc(nc3C2O)C(=O)OC4C)n1)C(N)=O (stereo not given)	nt	-1.0
CCOC(=O)c1c(C)sc(-c2c(-c3cc(C)ccc3C)[nH]c3c2c(=O)[nH]c(=O)n3C)c1O	nt	i
COc1ccc(OC)c(CNC(=O)CCCn2ccc3cc(S(=O)(=O)N4CCCC4)ccc32)c1	nt	i
COc1cc(C2Nc3c(C)cc(C)cc3-c3cc(C)nn32)cc(OC)c1O (stereo not given)	nt	i
Cc1nc2c(-c3ccccc3)c(C)nn2c(C)c1CCC(=O)NCc1ccccc1Cl	nt	i
CSc1c(-c2ccc(Cl)cc2)[nH]c2ccccc12	nt	21
CCN(CC)c1ncc2c(=S)[nH]c(=S)[nH]c2n1	nt	i
